In article PMC4336329 (PLoS ONE, 2015):
Among all 310,000 compounds or so, about 14,000 (4.5%) showed an effect of 50% or more. Effects have a minus sign here. Many of the other results were omitted from the sample, so strong results are more common in it than they were.

Molecular target: human ether-à-go-go-related gene (hERG) potassium channel (human, UniProt Q12809)
Assay: primary screen, population patch clamp on CHO cells stably expressing hERG; higher = less effect of the substance
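Further: peak tail current of the secondary pulse compared with the same well before compound.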

Sequence of human ether-à-go-go-related gene (hERG) potassium channel (Q12809 whole entry, looked up): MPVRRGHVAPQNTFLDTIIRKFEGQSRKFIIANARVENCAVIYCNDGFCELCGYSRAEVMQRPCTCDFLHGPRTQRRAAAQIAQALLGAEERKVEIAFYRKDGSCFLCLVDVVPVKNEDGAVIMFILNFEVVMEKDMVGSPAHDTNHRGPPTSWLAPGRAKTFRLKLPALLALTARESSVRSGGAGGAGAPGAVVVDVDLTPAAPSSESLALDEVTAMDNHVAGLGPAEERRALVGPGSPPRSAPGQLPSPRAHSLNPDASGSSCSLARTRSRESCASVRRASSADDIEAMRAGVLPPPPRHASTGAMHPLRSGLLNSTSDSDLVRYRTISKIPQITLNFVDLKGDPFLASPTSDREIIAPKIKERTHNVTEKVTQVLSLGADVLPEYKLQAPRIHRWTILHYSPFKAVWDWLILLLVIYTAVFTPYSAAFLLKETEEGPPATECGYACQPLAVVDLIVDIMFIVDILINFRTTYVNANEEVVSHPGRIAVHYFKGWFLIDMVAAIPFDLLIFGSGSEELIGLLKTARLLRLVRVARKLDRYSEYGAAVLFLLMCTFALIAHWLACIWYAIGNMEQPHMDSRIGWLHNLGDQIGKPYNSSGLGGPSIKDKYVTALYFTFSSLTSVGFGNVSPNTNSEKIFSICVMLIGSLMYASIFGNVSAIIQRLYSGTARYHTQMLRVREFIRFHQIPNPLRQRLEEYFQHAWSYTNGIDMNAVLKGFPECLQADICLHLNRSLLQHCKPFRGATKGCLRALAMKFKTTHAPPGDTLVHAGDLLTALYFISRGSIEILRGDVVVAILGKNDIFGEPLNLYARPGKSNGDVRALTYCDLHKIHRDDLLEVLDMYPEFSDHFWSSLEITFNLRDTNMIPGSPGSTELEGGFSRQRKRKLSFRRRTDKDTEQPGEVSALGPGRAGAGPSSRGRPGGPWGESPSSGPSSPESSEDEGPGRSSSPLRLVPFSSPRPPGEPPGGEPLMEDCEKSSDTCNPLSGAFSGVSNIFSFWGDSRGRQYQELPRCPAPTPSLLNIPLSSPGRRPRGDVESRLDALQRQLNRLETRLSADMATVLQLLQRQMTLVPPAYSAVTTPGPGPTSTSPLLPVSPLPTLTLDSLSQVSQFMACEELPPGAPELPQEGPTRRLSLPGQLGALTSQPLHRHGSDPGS

SMILES	hERG current change (%, negative = inhibition) at 10uM
COc1ccc(OCC(=O)Nc2cccc(S(=O)(=O)N(C)c3ccccc3)c2)c([N+](=O)[O-])c1	-6.21%
CCCn1c(=O)c(C(=O)NNS(=O)(=O)c2ccc(NC(=O)OC)cc2)c(O)c2ccccc21	9.85%
COc1cccc(=O)c2c(C)n(C)c(C)c12	-24.7%
COc1ccc(CC2(CO)CCN(S(=O)(=O)c3c(C)nn(C)c3Cl)CC2)cc1	14.7%
O=CN1CC(=O)N(c2ccccc2)c2c([nH]c3ccccc23)C1	-23.2%
COCC(=O)NC1CCN(CC(=O)Nc2ccc(OC)cc2[N+](=O)[O-])CC1	-2.46%
O=C(CN1CCN(c2ccc(F)cc2)CC1)Nc1ccccc1Br	12.5%
Cc1onc(-c2ccccc2)c1NC(=O)N(CCC(=O)O)Cc1ccccc1	2.16%
CN1CCN(c2cn[nH]c(=O)c2Cl)CC1	15.4%
Cc1ccc(S(=O)(=O)N2CCN(C(=O)CN3CCCC3)C2)cc1	-6.28%
Cc1ccc(C(=O)N2CCN=C2SCc2ccc([N+](=O)[O-])cc2)cc1	-70.5%
O=C(c1ccc(Cl)cc1)C1CCCN(Cc2cnn(-c3ccccc3)c2)C1 (stereo not drawn)	-74.6%
Cc1cccc(N(C(=O)Cn2nnc3ccccc32)C(C(=O)NC(C)(C)C)c2ccsc2)c1C (stereo not drawn)	19.7%
Brc1ccc(CN2CCN(c3ccccn3)CC2)s1	-5.6%
COc1ccccc1N1CCN(C(=O)c2nn(C)c3c2CS(=O)(=O)c2ccccc2-3)CC1	2.07%
Cc1nc(C)c(-c2ccc(SCC(=O)Nc3cccc(F)c3)nn2)s1	8.66%
Cn1[nH]c(-c2ccccc2)c(/C=N/O)c1=O	-15.1%
COc1ccccc1CNC(=O)c1cc(-c2ccccc2)nn1CC1CC(c2cccnc2)=NO1 (stereo not drawn)	-71.2%
COc1ccc(/C=C2\SC(=O)N(CC(=O)Nc3ccccc3O)C2=O)cc1OC	9.72%
CCc1ccc(Nc2cc(C(=O)NCCCN3CCOCC3)c3ccccc3n2)cc1	-35.5%
O=C1OCCC1Sc1nnc(-c2ccccc2Cl)n1Cc1ccccc1 (stereo not drawn)	2.19%
COc1ccc(N(CC(=O)NC(C)C)S(=O)(=O)c2ccc(NC(C)=O)cc2)cc1	2.29%
CCOC(=O)c1nn(-c2ccccc2)c(=O)cc1SC(C)C	-19.1%
O=C(N/N=C/C(Br)=C/c1ccccc1)c1ccccc1F	-38.5%

SMILES	hERG current change (%, negative = inhibition) at 10uM
Cc1nccn1CCN(C)Cc1cn(Cc2ccccc2)nc1-c1ccc2c(c1)OCO2	-60%
COc1ccc(NC(=O)CSc2nc3ccccc3c(=O)n2CCNC(C)=O)c(OC)c1	-25.1%
COc1ccc2oc(C(=O)NCc3cc(OC)c(OC)cc3OC)c(C)c2c1	0.174%
CCCCC(CC)C(=O)Nc1ccc(C#N)cc1 (stereo not drawn)	-52.5%
CN(C)CCNC(=O)c1csc(Nc2cccc3ccccc23)n1	-55.4%
O=C(NCC(c1cccnc1)N1CCN(c2ccc(F)cc2)CC1)C1CCCCC1 (stereo not drawn)	-45.5%
CCCCc1cc(=O)oc2c3c(cc(OCC(=O)NCCCO)c12)OC(C)(C)CC3	-18.1%
COc1cc(C(=O)NCc2ccc(S(N)(=O)=O)cc2)ccc1OCC(=O)Nc1cccc(C(F)(F)F)c1	15.5%
NC(=S)N/N=C/c1c[nH]c2ccc(OCc3ccccc3)cc12	6.65%
COc1ccc(N2C(=O)CSCC2=O)cc1OC	8.4%
CC12CCC(=O)N1C(C(=O)Nc1ccc(Cl)c(S(=O)(=O)N3CCCCC3)c1)CS2 (stereo not drawn)	-34.3%
N/C(Cc1ccc(Cl)cc1)=N\OC(=O)Cc1ccc([N+](=O)[O-])cc1	-4.32%
CS(=O)(=O)c1nc(S(=O)(=O)c2ccc(Cl)cc2)c(N2CCC(C(N)=O)CC2)s1	-61.8%
Cc1ccc(S(=O)(=O)NCc2ccc(C(=O)N3CCN(c4ccccn4)CC3)cc2)cc1	-33.6%
C=CCC1(CC=C)CCCN1Cc1nc(COc2ccccc2)no1	-11.5%
CCCn1c(=O)c(C(=O)NCc2cccnc2)c(O)c2ccccc21	-34.7%
Cc1ccc(S(=O)(=O)N(C)C)cc1NC(=O)COC(=O)CCC(=O)c1cccs1	-21.8%
COc1ccc(N2CCN(C(c3ccc4ncccc4c3)c3nnnn3C(C)(C)C)CC2)cc1 (stereo not drawn)	-52.1%
CC1(C)CC(=O)C2=C(C1)N(c1cccnc1)C(N)=C(C#N)C2c1cccs1 (stereo not drawn)	-5.86%
O=S(=O)(Nc1ccc(Cc2ccncc2)cc1)c1ccc(Cl)c(Cl)c1	-53.4%
CN(Cc1cn(Cc2ccccc2)nc1-c1ccc2c(c1)OCO2)Cc1nccn1C	-32.7%
CN(Cc1ccccc1)C(=O)c1cc(S(=O)(=O)N2CCOCC2)cn1C	-7.13%
Br.Cc1ccccc1Cn1c(=N)n(CC(=O)c2ccc([N+](=O)[O-])cc2)c2ccccc21	-32.6%
COc1ccc(Cl)cc1N(CC(=O)NCC(C)C)S(=O)(=O)c1ccc(C)c([N+](=O)[O-])c1	8.34%

SMILES	hERG current change (%, negative = inhibition) at 10uM
Cc1nc2c(c(=O)n1CCC1=CCCCC1)c1nc3ccccc3nc1n2/N=C/c1ccco1	-22%
COc1ccc(C(=O)c2nccc3ccccc23)cc1	0.535%
CN1C(=O)N(C)C(=O)C2(Cc3cc([N+](=O)[O-])ccc3N3CCN(C(=O)c4ccccc4)CC32)C1=O (stereo not drawn)	-65%
COc1ccc(N(C(=O)Cn2nnc(-c3ccccc3F)n2)C(C(=O)NCC2CCCO2)c2ccc(Cl)cc2)cc1 (stereo not drawn)	22.6%
CC1=CC=CC2=NC(=O)CC(C)(C(=O)N(CC(=O)NC3CCCC3)c3ccc(F)cc3)N12 (stereo not drawn)	11.1%
Nc1ccc(C(=O)N2CCN(S(=O)(=O)c3ccc(Cl)cc3)CC2)cc1[N+](=O)[O-]	-46.1%
CC(=O)Oc1ccc2c(=O)c(-c3ccccc3)c(C)oc2c1	16.2%
CCCNC(=O)COc1ccc2c(=O)c(Oc3ccccc3F)coc2c1	-61.6%
CC(=O)c1ccc(N2CCN(C(=O)Cc3cccs3)CC2)cc1	-33.3%
COc1cc2c3c(c1)/C(=C1/SC(=S)NC1=O)C(=O)N3C(C)(C)C=C2C	2.71%
CN(C)S(=O)(=O)c1ccc(Cl)c(NC(=O)COC(=O)C2CCCO2)c1 (stereo not drawn)	5.01%
CCN(CC)CCN1c2ccccc2Sc2ccccc21.O=C(O)C(=O)O	-41.3%
COc1ccc(OCCC(=O)Nc2ccccc2)cc1	-6.83%
CSc1nnc(C(C)(C)C)c(=O)n1/N=C/c1ccc(Cl)cc1	0.0206%
CCOC(=O)N1CCN(C(=O)CSc2nc3c([nH]c4ccccc43)c(=O)n2CC)CC1	-13.8%
Cc1ccccc1-c1cc(C(=O)NCC2CC2)n(CC2CC(c3cccnc3)=NO2)n1 (stereo not drawn)	-20%
CCN(CC)CCNC(=O)C(Oc1ccccc1)Oc1ccccc1	-65.4%
CCc1ccc(CN2CCN(Cc3ccc(SC)cc3)CC2)cc1.O=C(O)C(=O)O	-67.9%
O=c1ccn(Cc2ccccc2Cl)cc1	8.8%
O=C(O)CCSc1nnc(COc2ccc([N+](=O)[O-])cc2)n1-c1ccccc1	22.8%
CCc1ccc(C(=O)/C=C/NCc2ccc(F)cc2)cc1	-4.74%
COc1ccccc1N1CCN(C(=O)c2cccc(S(=O)(=O)N3CCCCCC3)c2)CC1	-77%
Cc1cccc2sc(N(CCCN(C)C)C(=O)CN3C(=O)c4ccccc4C3=O)nc12.Cl	-11.2%
CCOc1cc(CNCCc2ccc(S(N)(=O)=O)cc2)ccc1OCC(=O)NC1CCCCC1.Cl	-36.3%

SMILES	hERG current change (%, negative = inhibition) at 10uM
COC(=O)c1cc(NC(=O)c2cccs2)ccc1N1CCOCC1	-1.74%
Cl.O=C(CN1CCC(NC(=O)c2ccccc2Cl)CC1)NCc1ccco1	-2.98%
Cc1nn(C)cc1/C=N/NC(=O)c1sc2ccccc2c1Cl	-6.47%
O=C(CSc1nc2ccccc2c(=O)n1Cc1ccco1)NCc1ccco1	-65.4%
Cc1cc(F)ccc1S(=O)(=O)NCC(c1cccnc1)N1CCc2ccccc21 (stereo not drawn)	-1.61%
Cc1ccc2c(c1)C1CN(C)CCC1N2S(=O)(=O)c1cc(C(F)(F)F)ccc1Cl (stereo not drawn)	-27.6%
CC(C)CCn1c(=O)c2sccc2n2c(CCCC(=O)N3CCN(c4ccccn4)CC3)nnc12	-65%
CCCN=C1CC(C)(C)CC(=O)/C1=C(/O)CCCN1C(=O)c2ccccc2C1=O	-11.4%
CCN(CC)C(=O)CSc1nnc([C@H](CCSC)NC(=O)OC(C)(C)C)o1	-8.26%
Cc1noc(C)c1COc1ccc(C(=O)OCC(=O)N2CC3(C)CC2CC(C)(C)C3)cc1 (stereo not drawn)	-6.44%
Cc1ccc(NC(=O)Cn2nc(C)c3ccccc3c2=O)c(C)c1	10.2%
CCOC(=O)Cc1csc(NC(=O)NC2(C(F)(F)F)Oc3ccccc3O2)n1	5.19%
Cc1cc(Cl)ccc1OCC(=O)NCc1ccncc1	-8.3%
COc1ccc(NC(=O)COc2cccc(-n3cnnn3)c2)cc1Cl	24%
CCN1CCc2c(C#N)c(N3CCOCC3)nc(NCCO)c2C1	11.8%
CC1CC(C)CN(CC(O)COc2ccc3c(c2)CCC3)C1.Cl (stereo not drawn)	-53.2%
COc1ccc(/C=N/Nc2nc3ccccc3[nH]2)cc1OC	-21.8%
COC(=O)C(CC(C)C)NC(=O)CNC(=O)c1ccccc1C (stereo not drawn)	3.34%
CCCCc1ccc(NC(=O)CSc2nc(=O)n(CCN(C)C)c3c2CCC3)cc1	-56.4%
COc1ccc(CCC(=O)Nc2nc3ccccc3[nH]2)cc1OC	-55.7%
CCC(=O)N1CCN(c2ccc(NC(=O)c3ccc(C#N)cc3F)cc2Cl)CC1	-7.73%
